# According to article PMC5540273 (PLoS ONE, 2017):
# Tests used:
# Conditions in all cases: concentration: 1 μM, replicates: in singlicate; n = 1
# [1] = tested on: T1, PCTK2
# T1 construct: gene CDK17
# [2] = tested on: T2, PCTK3
# T2 construct: gene CDK18
# [3] = tested on: PDGFRA
# [4] = tested on: PDGFRB
# [5] = tested on: PDPK1
# [6] = tested on: PFTAIRE2
# [7] = tested on: T3, PFTK1
# T3 construct: gene CDK14
# [8] = tested on: PHKG1
# [9] = tested on: PHKG2
# [10] = tested on: PIK3C2B
# 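Note: KINOMEscan kinase panel screen.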
SMILES,%Inh [1] [%],%Inh [2] [%],%Inh [3] [%],%Inh [4] [%],%Inh [5] [%],%Inh [6] [%],%Inh [7] [%],%Inh [8] [%],%Inh [9] [%],%Inh [10] [%]
Nc1ncc(-c2ccc3nccc(-c4ccncc4)c3c2)cc1S(=O)(=O)N1CCCCC1 [GSK1693850],26,0,0,22,0,48,47,0,14,100
Cl.N#CCc1ccc(Nc2nccc(Nc3ccc(Oc4ccccc4)cc3)n2)cc1 [GW639905],0,8,31,99.6,17,4,0,0,0,0
CC(C)NCC(Cc1ccccc1)NC(=O)c1cc(Br)c(-c2ccnc3[nH]ccc23)s1.Cl.Cl (stereo not shown) [GSK1383281],13,0,37,74,0,0,27,0,16,0
Cl.Cl.NC(CNC(=O)c1cc(Br)c(-c2ccnc3[nH]ccc23)s1)c1ccccc1 (stereo not shown) [GSK1322949],14,0,8,63,76,40,22,74,56,0
Cn1cc(-c2ccc3c(c2)CCN3C(=O)Cc2cc(F)cc(C(F)(F)F)c2)c2c(N)ncnc21 [GSK2635225],14,15,93,100,2,22,22,0,3,0
Cn1cc(-c2cnc(N)c3c(-c4ccc5c(c4)CCN5C(=O)Cc4ccccc4)csc23)cn1 [GSK2593074],0,6,98.2,100,56,0,0,6,14,13
Cc1ccc(-c2ccc3occ(-c4ccc(S(C)=O)cc4)c3c2)nn1 (stereo not shown),0,0,0,0,16,0,6,0,16,0
CCOc1nccc(-c2c(-c3ccc(F)cc3)ncn2C2CCNCC2)n1 [SB-249175],5,17,13,8,6,0,20,0,0,23
Nc1ncnc2scc(-c3ccc(NC(=O)Cc4cc(F)ccc4F)cc3)c12.O=C(O)C(F)(F)F [SB-731254-M],0,13,99.5,99.9,41,0,2,6,16,22
Cc1ccc(C)c(NC(=O)Nc2ccc(C)c(-c3ccc(C(=O)Nc4ccncc4)cc3)c2)c1 [GSK1398473],0,23,80,100,2,12,14,0,0,0
CN1CCN(Cc2ccc(NC(=O)Nc3ccc(N(C)c4ccnc(Nc5ccc(CS(C)(=O)=O)cc5)n4)cc3)cc2)CC1.Cl [GW827654],43,0,99.9,99.9,10,22,0,19,0,0
Cc1cccc(Nc2nc(NCCN)ncc2C(N)=O)c1 [GSK1292139],0,0,51,89,0,16,0,42,63,0
CN(C)CCOc1ccc(-c2cc(-c3ccc(Cl)c(O)c3)c(-c3ccncc3)[nH]2)cc1.Cl.Cl [SB-684387],13,1,12,30,0,20,19,0,0,10
COc1ccc(C2=C(Nc3cccc(O)c3)C(=O)NC2=O)cc1 [SB-390766],0,16,0,26,0,4,13,0,21,0
Cc1ccc(NC(=O)c2cccc(N3CCCCC3)c2)cc1-c1ccc(C(=O)NCC2CC2)cc1 [GSK1917008],0,26,34,98.7,5,28,33,0,0,0
CN(c1ccc(NC(=O)Nc2cccc(Cl)c2)cc1)c1ccnc(N)n1.Cl [GW830707],0,10,97.5,100,20,1,15,23,0,0
